Holding throughout (assay): DAPPL (digital affinity profiling via proximity ligation, sequencing); 10 mM Tris-HCl pH 7.5, 50 mM NaCl, 1 mM DTT, 4% glycerol, room temperature, 30 min; GST-TFs on glutathione beads, 16-mer random dsDNA library, 0.1% formaldehyde crosslink after washing; high values mean tight binding
Conditions in all cases: protein: recombinant; tags: N-terminal GST; dsDNA, one strand shown

One experiment concerns the target T1, ERF (Homo sapiens, UniProt P50548 1-548).
T1 sequence: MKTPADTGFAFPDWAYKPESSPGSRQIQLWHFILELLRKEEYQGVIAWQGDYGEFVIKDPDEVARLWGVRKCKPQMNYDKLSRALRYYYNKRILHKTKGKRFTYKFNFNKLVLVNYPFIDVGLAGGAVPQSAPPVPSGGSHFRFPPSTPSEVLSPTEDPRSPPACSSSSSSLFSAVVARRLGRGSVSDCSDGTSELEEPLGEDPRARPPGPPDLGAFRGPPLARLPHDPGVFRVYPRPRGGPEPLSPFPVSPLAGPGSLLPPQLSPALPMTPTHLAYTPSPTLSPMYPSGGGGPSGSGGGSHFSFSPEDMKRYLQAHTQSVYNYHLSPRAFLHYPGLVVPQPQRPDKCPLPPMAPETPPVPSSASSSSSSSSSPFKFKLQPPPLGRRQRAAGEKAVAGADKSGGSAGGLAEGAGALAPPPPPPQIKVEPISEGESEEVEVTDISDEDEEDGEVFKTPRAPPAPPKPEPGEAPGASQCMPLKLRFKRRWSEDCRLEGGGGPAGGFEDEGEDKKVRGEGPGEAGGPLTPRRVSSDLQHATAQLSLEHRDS
The procedure, abridged:
(§1)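 In yeast, human transcription factors were expressed with a GST fusion, then pulled down on glutathione beads and given DNA barcodes. Pooled with a tag-only sample, they were exposed to 200 nmole of a 16-mer random double-stranded DNA library (Tris/NaCl/DTT/glycerol buffer, room temperature, 30 min), washed, crosslinked with 0.1% formaldehyde, proximity-ligated using BsaI/T4 ligase for 1 h at 37 °C, PCR-amplified and read on an Illumina NextSeq500. Each hexamer's frequency of reads for a factor, divided by the matching frequency for the tag-only sample, gives the binding signal.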

A further experiment has as its target T2, ETV3L (Homo sapiens, UniProt Q6ZN32 1-361).
T2 sequence: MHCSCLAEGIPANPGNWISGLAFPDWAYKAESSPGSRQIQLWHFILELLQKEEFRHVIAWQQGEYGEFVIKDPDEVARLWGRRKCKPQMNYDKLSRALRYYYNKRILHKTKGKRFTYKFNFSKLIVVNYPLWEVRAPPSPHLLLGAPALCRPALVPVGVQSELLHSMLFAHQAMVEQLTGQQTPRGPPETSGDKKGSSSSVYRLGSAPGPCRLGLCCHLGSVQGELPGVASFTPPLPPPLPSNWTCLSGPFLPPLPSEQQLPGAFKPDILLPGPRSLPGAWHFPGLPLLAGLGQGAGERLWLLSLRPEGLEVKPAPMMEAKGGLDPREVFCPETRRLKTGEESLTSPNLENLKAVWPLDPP
Summed up: as §1

Another experiment has as its target T3, ETS2 (Homo sapiens, UniProt P15036 1-469).
T3 sequence: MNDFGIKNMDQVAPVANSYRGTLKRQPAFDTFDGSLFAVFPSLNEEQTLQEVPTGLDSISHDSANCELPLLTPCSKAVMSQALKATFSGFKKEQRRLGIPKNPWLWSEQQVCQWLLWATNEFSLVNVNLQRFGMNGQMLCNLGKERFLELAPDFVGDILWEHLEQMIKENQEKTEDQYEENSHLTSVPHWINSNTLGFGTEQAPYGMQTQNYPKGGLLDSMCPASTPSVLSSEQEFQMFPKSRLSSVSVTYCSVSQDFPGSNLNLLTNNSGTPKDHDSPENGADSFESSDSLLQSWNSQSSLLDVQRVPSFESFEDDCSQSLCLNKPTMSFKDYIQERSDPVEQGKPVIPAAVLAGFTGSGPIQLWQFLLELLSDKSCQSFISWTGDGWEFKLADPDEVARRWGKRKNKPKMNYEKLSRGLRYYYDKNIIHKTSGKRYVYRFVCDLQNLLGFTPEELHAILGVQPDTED
The procedure, abridged: as §1

In a further experiment the target is T4, SPDEF (Homo sapiens, UniProt O95238 1-335).
T4 sequence: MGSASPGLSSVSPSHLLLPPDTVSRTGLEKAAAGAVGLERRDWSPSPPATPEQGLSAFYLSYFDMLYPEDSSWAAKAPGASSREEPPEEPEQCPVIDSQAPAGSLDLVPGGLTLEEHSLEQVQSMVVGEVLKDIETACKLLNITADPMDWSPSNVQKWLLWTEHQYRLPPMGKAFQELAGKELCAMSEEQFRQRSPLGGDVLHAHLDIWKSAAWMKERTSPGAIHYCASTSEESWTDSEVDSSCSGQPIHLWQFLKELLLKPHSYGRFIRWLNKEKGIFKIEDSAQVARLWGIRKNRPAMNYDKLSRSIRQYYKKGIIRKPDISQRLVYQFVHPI
Summed up:
as §1

The target of the next experiment is T5, ETV7 (Homo sapiens, UniProt Q9Y603 1-341).
T5 sequence: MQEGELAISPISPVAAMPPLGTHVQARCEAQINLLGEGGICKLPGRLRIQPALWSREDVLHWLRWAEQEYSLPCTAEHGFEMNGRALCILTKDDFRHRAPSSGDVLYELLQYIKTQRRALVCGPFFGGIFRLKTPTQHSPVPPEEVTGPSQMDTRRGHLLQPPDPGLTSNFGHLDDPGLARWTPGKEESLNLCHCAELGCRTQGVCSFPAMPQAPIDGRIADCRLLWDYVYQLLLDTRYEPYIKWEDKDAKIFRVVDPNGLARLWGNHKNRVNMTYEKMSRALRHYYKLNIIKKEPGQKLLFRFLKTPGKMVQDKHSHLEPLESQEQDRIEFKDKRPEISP
Summed up: as §1

A further experiment has as its target T6, ELF5 (Homo sapiens, UniProt Q9UKW6-2 1-255).
T6 sequence: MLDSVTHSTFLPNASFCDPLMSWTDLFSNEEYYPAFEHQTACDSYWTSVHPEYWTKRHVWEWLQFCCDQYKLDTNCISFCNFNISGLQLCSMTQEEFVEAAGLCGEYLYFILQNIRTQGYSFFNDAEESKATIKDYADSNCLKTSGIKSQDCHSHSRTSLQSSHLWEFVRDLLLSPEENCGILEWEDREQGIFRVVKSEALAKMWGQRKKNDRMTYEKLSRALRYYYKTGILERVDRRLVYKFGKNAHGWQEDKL
The procedure, abridged: as §1

The next experiment addresses T7, ETV3 (Homo sapiens, UniProt P41162-2 1-143).
T7 sequence: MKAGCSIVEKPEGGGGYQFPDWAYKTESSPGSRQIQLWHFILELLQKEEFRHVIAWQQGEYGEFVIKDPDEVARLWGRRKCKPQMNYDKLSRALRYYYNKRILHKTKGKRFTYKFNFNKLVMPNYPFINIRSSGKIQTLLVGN
The procedure, abridged: as §1

The target in the next experiment is ETV6 (Homo sapiens, UniProt P41212 1-452). Summed up: as §1
Sequence of ETV6 (P41212 whole entry): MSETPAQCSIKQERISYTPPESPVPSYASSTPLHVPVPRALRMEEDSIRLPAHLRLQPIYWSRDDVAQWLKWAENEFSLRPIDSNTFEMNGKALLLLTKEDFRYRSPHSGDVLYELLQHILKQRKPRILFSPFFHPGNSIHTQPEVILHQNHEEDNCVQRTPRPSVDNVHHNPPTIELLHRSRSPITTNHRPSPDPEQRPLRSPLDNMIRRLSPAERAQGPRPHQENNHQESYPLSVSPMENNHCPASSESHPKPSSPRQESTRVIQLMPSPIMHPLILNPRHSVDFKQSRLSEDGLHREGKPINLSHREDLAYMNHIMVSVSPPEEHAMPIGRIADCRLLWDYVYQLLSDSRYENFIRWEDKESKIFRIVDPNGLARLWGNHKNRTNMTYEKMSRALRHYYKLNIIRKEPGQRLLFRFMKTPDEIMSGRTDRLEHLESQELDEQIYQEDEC

With CTTTTA, the binding signal was 1.39 fold enrichment (6-mer frequency, TF over GST control) in the experiment with ERF; 1.42 fold enrichment (6-mer frequency, TF over GST control) with ETV3L; 1.32 fold enrichment (6-mer frequency, TF over GST control) with ETS2; 1.18 fold enrichment (6-mer frequency, TF over GST control) in the experiment with SPDEF; 1.42 fold enrichment (6-mer frequency, TF over GST control) with ETV7; 1.21 fold enrichment (6-mer frequency, TF over GST control) with ELF5. In addition, the binding signal in the experiment with ETV3 is 1.4 fold enrichment (6-mer frequency, TF over GST control); in the experiment with ETV6 it was 1.31 fold enrichment (6-mer frequency, TF over GST control).

As for TGACCT, the binding signal is 1.66 fold enrichment (6-mer frequency, TF over GST control) with ERF; 1.83 fold enrichment (6-mer frequency, TF over GST control) in the experiment with ETV3L; 1.72 fold enrichment (6-mer frequency, TF over GST control) with ETS2; 1.74 fold enrichment (6-mer frequency, TF over GST control) in the experiment with SPDEF; 1.75 fold enrichment (6-mer frequency, TF over GST control) with ETV7; 1.73 fold enrichment (6-mer frequency, TF over GST control) with ELF5. Further, the binding signal is 1.59 fold enrichment (6-mer frequency, TF over GST control) with ETV3 and 1.66 fold enrichment (6-mer frequency, TF over GST control) in the experiment with ETV6.

As for TAAAGA, the binding signal is 1.23 fold enrichment (6-mer frequency, TF over GST control) with ERF; 1.12 fold enrichment (6-mer frequency, TF over GST control) with ETV3L; 1.08 fold enrichment (6-mer frequency, TF over GST control) with ETS2; 1.04 fold enrichment (6-mer frequency, TF over GST control) with SPDEF; 1.08 fold enrichment (6-mer frequency, TF over GST control) with ETV7; 1.05 fold enrichment (6-mer frequency, TF over GST control) with ELF5. For the same sequence, the binding signal with ETV3 is 1.08 fold enrichment (6-mer frequency, TF over GST control); with ETV6 it was 1.06 fold enrichment (6-mer frequency, TF over GST control).

In the case of TGCGTA, the binding signal is 1.15 fold enrichment (6-mer frequency, TF over GST control) with ERF; 1.17 fold enrichment (6-mer frequency, TF over GST control) in the experiment with ETV3L; 1.19 fold enrichment (6-mer frequency, TF over GST control) with ETS2; 1.12 fold enrichment (6-mer frequency, TF over GST control) with SPDEF; 1.01 fold enrichment (6-mer frequency, TF over GST control) in the experiment with ETV7; 1.1 fold enrichment (6-mer frequency, TF over GST control) with ELF5. For the same sequence, in the experiment with ETV6, the binding signal is 1.11 fold enrichment (6-mer frequency, TF over GST control).

Take ATACCA: the binding signal with ERF was 1.06 fold enrichment (6-mer frequency, TF over GST control); in the experiment with ETV3L it was 1.08 fold enrichment (6-mer frequency, TF over GST control); in the experiment with ETS2, 1.06 fold enrichment (6-mer frequency, TF over GST control); with SPDEF, 1 fold enrichment (6-mer frequency, TF over GST control); with ETV7, 1.02 fold enrichment (6-mer frequency, TF over GST control); in the experiment with ELF5, 1.03 fold enrichment (6-mer frequency, TF over GST control). For the same sequence, in the experiment with ETV6, the binding signal was 1.01 fold enrichment (6-mer frequency, TF over GST control).

Consider TGTCTG, for which the binding signal was 1.09 fold enrichment (6-mer frequency, TF over GST control) in the experiment with ERF; 1.05 fold enrichment (6-mer frequency, TF over GST control) with ETV3L; 1.09 fold enrichment (6-mer frequency, TF over GST control) in the experiment with ETS2; 1.15 fold enrichment (6-mer frequency, TF over GST control) with SPDEF; 1.02 fold enrichment (6-mer frequency, TF over GST control) in the experiment with ETV7; 1.15 fold enrichment (6-mer frequency, TF over GST control) in the experiment with ELF5. Besides, in the experiment with ETV6, the binding signal was 1.12 fold enrichment (6-mer frequency, TF over GST control).

For TTCAGT, the binding signal was 1.09 fold enrichment (6-mer frequency, TF over GST control) with ERF; 1.13 fold enrichment (6-mer frequency, TF over GST control) with ETV3L; 1 fold enrichment (6-mer frequency, TF over GST control) with ETS2; 1.07 fold enrichment (6-mer frequency, TF over GST control) with SPDEF; 1.04 fold enrichment (6-mer frequency, TF over GST control) with ETV7; 1.05 fold enrichment (6-mer frequency, TF over GST control) with ELF5. In addition, the binding signal with ETV6 is 1.06 fold enrichment (6-mer frequency, TF over GST control).

Regarding CCGGAC, the binding signal was 1.4 fold enrichment (6-mer frequency, TF over GST control) with ERF; 1.48 fold enrichment (6-mer frequency, TF over GST control) with ETV3L; 1.52 fold enrichment (6-mer frequency, TF over GST control) in the experiment with ETS2; 2.1 fold enrichment (6-mer frequency, TF over GST control) with SPDEF; 1.39 fold enrichment (6-mer frequency, TF over GST control) in the experiment with ETV7; 1.77 fold enrichment (6-mer frequency, TF over GST control) with ELF5. The binding signal in the experiment with ETV3 is 1.6 fold enrichment (6-mer frequency, TF over GST control); with ETV6 it was 1.41 fold enrichment (6-mer frequency, TF over GST control).
